Compound activity from PubChem BioAssay.
An excerpt weighted towards active compounds, which were near 13% of everything screened.
USP8 inh: blocks human USP8 ubiquitin-rhodamine cleavage | P40818 | purified USP8, Ub-rhodamine cleavage fluorescence, 30 min | inhibition, % at 20 µM | 4.2% of 47,000 active | AID 1645853
USP17 inh: inhibitors of human USP17 deubiquitinase; inhibition, % at 50 µM; AID 1645855; purified USP17, Ub-rhodamine cleavage fluorescence, 3 h; 6.5% of 47,000 active; A8MUK1
USP28 block: inhibitors of human USP28 deubiquitinase | Q96RU2 | purified USP28, Ub-rhodamine cleavage fluorescence, 30 min | inhibition, % at 25 µM | 3% of 47,000 active | AID 1645857
Target sequence (Q96RU2 whole entry, looked up): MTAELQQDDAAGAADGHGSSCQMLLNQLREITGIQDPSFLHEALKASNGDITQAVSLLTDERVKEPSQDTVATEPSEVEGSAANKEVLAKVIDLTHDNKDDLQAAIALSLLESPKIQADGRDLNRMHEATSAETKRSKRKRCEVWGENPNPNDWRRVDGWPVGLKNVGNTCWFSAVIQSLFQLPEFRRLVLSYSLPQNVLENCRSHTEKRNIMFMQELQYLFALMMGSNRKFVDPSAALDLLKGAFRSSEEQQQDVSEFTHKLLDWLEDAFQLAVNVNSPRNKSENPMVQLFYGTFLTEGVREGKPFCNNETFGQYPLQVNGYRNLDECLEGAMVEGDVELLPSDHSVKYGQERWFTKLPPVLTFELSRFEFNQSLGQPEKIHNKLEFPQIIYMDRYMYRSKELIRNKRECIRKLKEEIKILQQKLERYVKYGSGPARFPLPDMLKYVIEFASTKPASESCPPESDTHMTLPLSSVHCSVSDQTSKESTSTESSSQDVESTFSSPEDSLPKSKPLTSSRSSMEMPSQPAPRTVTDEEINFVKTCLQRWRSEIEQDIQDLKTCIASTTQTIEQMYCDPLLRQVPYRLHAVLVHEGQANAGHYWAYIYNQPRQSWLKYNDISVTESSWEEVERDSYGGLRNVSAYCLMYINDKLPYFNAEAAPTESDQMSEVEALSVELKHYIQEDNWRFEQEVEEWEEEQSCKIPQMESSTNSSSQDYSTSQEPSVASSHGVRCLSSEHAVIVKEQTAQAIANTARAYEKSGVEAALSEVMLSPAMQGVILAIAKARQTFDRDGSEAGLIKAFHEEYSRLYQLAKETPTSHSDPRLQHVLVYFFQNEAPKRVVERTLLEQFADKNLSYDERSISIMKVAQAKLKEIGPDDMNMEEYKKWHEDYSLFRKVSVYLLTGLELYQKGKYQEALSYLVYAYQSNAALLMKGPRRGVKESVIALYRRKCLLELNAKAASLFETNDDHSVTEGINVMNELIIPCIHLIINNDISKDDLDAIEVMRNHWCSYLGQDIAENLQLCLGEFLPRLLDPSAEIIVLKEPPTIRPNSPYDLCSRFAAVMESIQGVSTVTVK
USP30 inh: inhibitors of human USP30 deubiquitinase; Q70CQ3; purified USP30, Ub-rhodamine cleavage fluorescence; inhibition, % at 25 µM; 5.3% of 47,000 active
The depositor's hits bear a star; · = not tested or not shown. No stated cut-off is given here; in the data, active means inhibition above about 30%; inactive means the rest.

SMILES	USP8 inh	USP17 inh	USP28 block	USP30 inh
O=C1NCC2(C/C=C/CCOc3ccccc31)CCN(C(=O)Cc1cccnc1)CC2	-5	3	8	16
O=C(CCSCc1ccccc1F)NCCc1ccccc1	1	4	3	0
COc1ccc(NC(=O)c2ccc(-c3nc4ccccc4s3)o2)cc1S(=O)(=O)N1CCOCC1	-71	-91	-26	-125
CCc1ccc2[nH]c(=O)c(CNCC3CCCO3)cc2c1 (configuration not stated)	-8	-8	-3	-14
COc1ccc2cc(CCNC(=O)C3(c4ccc(Cl)cc4)CCCC3)c(=O)[nH]c2c1	0	43*	7	9
COc1ccccc1NC(=O)C1=C(C)Nc2nc3ccccc3n2C1c1ccncc1 (configuration not stated)	3	-1	1	5
CCn1c(=O)c(C(=O)Nc2ccc(Br)cc2)nc2ccccc21	0	34*	-2	-10
O=C(NC1CCc2ncc(C(F)(F)F)n2C1)C1CCOCC1 (configuration not stated)	-16	-1	4	8
O=C(/C=C/c1ccc(Br)cc1)Nc1cnc2ccccc2c1	49*	11	-3	-1
CCc1ccc(C(=O)c2c(N)c(C(N)=O)c3ccccn23)cc1	-30	-57	-27	-118
Clc1cccc(-n2ncc3c(NCc4ccco4)ncnc32)c1	2	-23	-14	-63
Cc1ccc(Cn2c(/C=C/c3ccc(F)cc3)nc3ccccc32)cc1	4	2	35*	15
COCCNC(=O)CN1C(=O)CCSc2ccc(S(=O)(=O)N3CCCC3)cc21	-7	0	-6	0
O=S(=O)(c1ccccc1)N1CCC(Nc2cccnc2)C1 (configuration not stated)	13	-41	-101	-380
CCOC(=O)c1cc(=O)c2ccc(OCC(=O)Nc3ccc4c(c3)OCCO4)cc2o1	65*	·	18	26
Cc1c(O)cc(O)c2c1C(C)C(C)OC2 (configuration not stated)	-8	-1	1	0
CC1(C)Oc2ccccc2[C@H]2OCC3(CCN(C(=O)c4cccc(Cn5ccnc5)c4)CC3)C[C@@H]21	0	-10	0	1
Cc1cc(C)n2ncc(C(=O)NC(C)CCc3ccccc3)c2n1 (configuration not stated)	6	-1	7	8
O=c1cc(Cc2ccccc2)nc2c(-c3ccccc3)c(COc3ccccc3)[nH]n12	-6	11	41*	40*
CCOc1cccc2c1OC(C)(C)[C@H]1CC3(CCN(C(=O)c4ccc(NC(C)=O)cc4)CC3)CO[C@H]21	13	-4	12	-2
Cc1cccc(C(=O)OCC(=O)c2ccc3c(c2)OCCO3)c1O	11	5	19	1
COc1ccc(CNC(=O)c2nc(-c3ccc4cc[nH]c4c3)no2)cc1	16	26	18	41*
CC(C)(C)c1cc2nc(NCc3ccc4c(c3)OCO4)ccn2n1	-5	·	0	-23
CCC(=O)Nc1cccnc1-c1ccc(C(=O)Nc2cccc(OC)c2)cc1	-27	-8	57*	0
